According to the supplement of paper PMC13380429:
Values without a mark were called inactive.

System: Vero E6 infected with SARS-CoV-2
Assay: inhibition of SARS-CoV-2 cytopathic effect; higher = more antiviral protection, active = above 15
Settings: 48 h

| Compound | inhibition of SARS-CoV-2 cytopathic effect (1 nM) [%] | inhibition of SARS-CoV-2 cytopathic effect (8.33 nM) [%] | inhibition of SARS-CoV-2 cytopathic effect (100 nM) [%] | inhibition of SARS-CoV-2 cytopathic effect (833.33 nM) [%] | inhibition of SARS-CoV-2 cytopathic effect (10000 nM) |
| --- | --- | --- | --- | --- | --- |
| C=C[C@@](C)(/C=C/c1ccc(O)cc1)CCC=C(C)C [bakuchiol] | 1.64 | 2.39 | 0.23 | 0.59 | 0.79% |
| CC(N)C12CC3CC(CC(C3)C1)C2 (stereo not given) [rimantadine] | -2.29 | -2.48 | -4.1 | -5.56 | -5.71% |
| CC(=O)O[C@H]1C[C@@H]2CC[C@@H]3[C@H](CC[C@@]4(C)[C@H]3C[C@H]([N+]3(C)CCCCC3)[C@@H]4OC(C)=O)[C@@]2(C)C[C@@H]1[N+]1(C)CCCCC1 [pancuronium] | -2.97 | -1.22 | -0.15 | -0.93 | -1.28% |
| C[C@H](Nc1cc2c(-c3ccc4c(c3)OCO4)noc2cn1)c1ccccc1 | 0.3 | -0.01 | -0.1 | -0.91 | -1.26% |
| CCCCCCCCCCCCCCCC(=O)OC[C@H](COP(=O)([O-])OCC[N+](C)(C)C)OC(=O)CCCCCCCCCCCCCCC [colfosceril-palmitate] | -7.11 | -7.33 | -5.95 | -6.54 | -9.82% |
| Cc1ccc(S(=O)(=O)/C=C/C#N)cc1 | 0.18 | -2.24 | 0.01 | 4.59 | 18.8% (active) |
| CC1(C)CCC(C)(C)c2cc(C3(c4ccc(C(=O)O)cc4)OCCO3)ccc21 | -2.44 | -2.21 | 1 | -0.7 | -1.37% |
| CC1Cc2ccccc2N1NC(=O)c1ccc(Cl)c(S(N)(=O)=O)c1 (stereo not given) [indapamide] | 0.88 | 2.8 | 0.11 | 1.3 | 1.05% |
| Nc1ncnc2c1ncn2[C@@H]1O[C@H](COP(=O)(O)O)[C@@H](O)[C@H]1O [adenosine-phosphate] | -6.5 | -1.98 | -4.25 | -3.83 | -12.6% |
| COc1cc2nccc(Oc3ccc(NC(=O)C4(C(=O)Nc5ccc(F)cc5)CC4)cc3)c2cc1OC [cabozantinib] | 1.77 | 1.83 | -0.89 | -1.04 | -14.2% |
| CCN(CC)Cc1ccc2cc(COC(=O)Nc3ccc(C(=O)NO)cc3)ccc2c1 [givinostat] | -2.85 | -0.88 | -5.68 | -19.8 | -29.6% |
| Cc1nc(-c2cn3c(n2)-c2ccc(-c4cnn(C(C)(C)C(N)=O)c4)cc2OCC3)n(C(C)C)n1 [taselisib] | 3.71 | 1.62 | -1.05 | -1.92 | -8.91% |
| O=C(Nc1cnccc1Cl)N1CCN(Cc2ccc3c(c2)OC(F)(F)O3)CC1 | 1.58 | -1.35 | 1.93 | 0.76 | 0.7% |
| C[C@@H]1C/C=C/C=C/C=C/C=C/[C@H](O[C@@H]2O[C@H](C)[C@@H](O)[C@H](N)[C@@H]2O)C[C@@H]2O[C@](O)(C[C@@H](O)C[C@H]3O[C@@H]3/C=C/C(=O)O1)C[C@H](O)[C@H]2C(=O)O [natamycin] | 2.57 | -0.49 | -2.28 | -6.12 | -4.75% |
| CCn1c(=O)[nH]c2cc(Cl)c(Cl)cc21 | 0.36 | 1.8 | 0.73 | -2.68 | -2.08% |
| OCc1ccccc1O[C@@H]1O[C@H](CO)[C@@H](O)[C@H](O)[C@H]1O [salicin] | 0.33 | 2.34 | 1.75 | 2.27 | 5.91% |
| O=C(Nc1ccccc1)[C@]12C[C@H]1/C(=N\O)c1ccccc1O2 | 1.02 | 3.35 | -0.61 | -0.42 | 1.97% |
| COC(F)(F)C(Cl)Cl [methoxyflurane] | 0.46 | 5.27 | 4.68 | 0.29 | -1.64% |
| O=S1(=O)OC(c2ccc(O)cc2)(c2ccc(O)cc2)c2ccccc21 [phenolsulfonphthalein] | -0.46 | -1.87 | -1.84 | -1.16 | 3.89% |
